The supplement of paper PMC6522484
± gives the standard deviation of the averaged measurements.

Legend:
[1] = system: DLD1; assay: cell viability (CellTiter-Glo) relative to plate median (fraction of plate median); higher = more viable cells; details: 5 µM; treatment time 24 h; reporter: 7TFP
Procedure, shortened: (§1)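 Each entry is a luminescence signal normalised to the plate median, averaged over independent replicates. The replicate count was two, and the cells were colorectal cancer lines with stable lentiviral TCF/Wnt firefly luciferase reporters exposed to library compounds at a final 5 µM for 24 h. Firefly luciferase and CellTiterGlo were measured on parallel plates.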

[2] = system: HCT116; assay: as above; details: 5 µM; treatment time 24 h; reporter: TCF4/Wnt
Procedure, shortened: as §1

[3] = system: SW480; assay: as above; details: 5 µM; treatment time 24 h; reporter: 7TFP
Procedure, shortened: as §1

[4] = system: DLD1; assay: TCF/Wnt firefly luciferase reporter signal relative to plate median (fraction of plate median); higher = higher Wnt reporter signal; details: 5 µM; treatment time 24 h; reporter: 7TFP
Procedure, shortened: as §1

[5] = system: SW480; assay: as above; details: 5 µM; treatment time 24 h; reporter: 7TFP
Procedure, shortened: as §1

Compound | cell viability [1] | cell viability [2] | cell viability [3] | TCF/Wnt firefly luciferase reporter signal [4] | TCF/Wnt firefly luciferase reporter signal [5]
COc1ccc(C2CC(=O)c3ccc(OC)cc3O2)cc1 (stereo not given) | 0.994 ± 0.11 | 1.08 ± 0.021 | 1.05 ± 0.05 | 1.05 ± 0.12 | 0.901 ± 0.021
Nc1ccc(C(=O)Oc2ccccc2)c(O)c1 | 1.05 ± 0.096 | 1.16 ± 0.064 | 1.05 ± 0.042 | 1.08 ± 0.14 | 1.03 ± 0.035
C[C@H](N)CO | 0.911 ± 0.034 | 0.902 ± 0.047 | 0.93 ± 0.035 | 0.908 ± 0.058 | 1.12 ± 0.092
CC(N/C(=N\C#N)Nc1ccncc1)C(C)(C)C (stereo not given) | 0.99 ± 0.043 | 0.904 ± 0.0014 | 0.989 ± 0.1 | 0.799 ± 0.04 | 0.941 ± 0.073
CN[C@H]1CC[C@@H](c2ccc(Cl)c(Cl)c2)c2ccccc21 | 0.713 ± 0.26 | 0.386 ± 0.052 | 0.934 ± 0.22 | 0.796 ± 0.23 | 0.675 ± 0.15
COc1ccc(C(=O)c2ccccc2O)c(O)c1 | 0.953 ± 0.022 | 0.977 ± 0.0028 | 0.952 ± 0.016 | 1.16 ± 0.042 | 1.06 ± 0.057
CC(=O)/N=c1/sc(S(N)(=O)=O)nn1C | 0.987 ± 0.047 | 0.909 ± 0.13 | 1.01 ± 0.053 | 0.865 ± 0.1 | 1.08 ± 0.099
CCCc1cc(OC)c2c(c1)OCO2 | 0.961 ± 0.11 | 0.939 ± 0.014 | 0.976 ± 0.049 | 0.958 ± 0.034 | 0.964 ± 0.065
CC(=O)NO | 1.035 ± 0.0071 | 0.999 ± 0.059 | 1.05 ± 0.057 | 1.155 ± 0.0071 | 1.075 ± 0.0071
C[C@]12C=CC(=O)C=C1CC[C@@H]1[C@@H]2[C@@H](O)C[C@@]2(C)[C@H]1CC[C@]2(O)C(=O)COP(=O)(O)O | 1.04 ± 0.021 | 1 | 0.943 ± 0.033 | 1.04 ± 0.14 | 1.06 ± 0.014
C/C=C(\C)C(=O)O[C@@H]1c2c(ccc3ccc(=O)oc23)OC(C)(C)[C@@H]1OC(C)=O | 0.969 ± 0.011 | 0.92 ± 0.029 | 0.926 ± 0.047 | 0.997 ± 0.075 | 1.09 ± 0.057
Cc1c(Nc2ncccc2C(=O)O)cccc1C(F)(F)F | 0.977 ± 0.016 | 1.1 ± 0.11 | 1.04 ± 0.042 | 1.11 ± 0.057 | 0.948 ± 0.14
CN[C@@H]1[C@H](O)[C@H](NC)[C@H]2O[C@@]3(O)C(=O)C[C@@H](C)O[C@H]3O[C@@H]2[C@H]1O | 1.04 ± 0.08 | 1.004 ± 0.0085 | 0.978 ± 0.025 | 1.24 ± 0.18 | 1.09 ± 0.13
CCCCCCOc1ccccc1C(N)=O | 0.9695 ± 0.0078 | 0.954 | 0.962 ± 0.041 | 1.09 ± 0.21 | 1.11 ± 0.13
COc1cc(CO)cc2c1C(=O)c1c(O)cc(O)cc1C2=O [Carviolin] | 0.883 ± 0.19 | 0.93 ± 0.018 | 0.99 ± 0.0014 | 0.811 ± 0.1 | 0.963 ± 0.044
O=c1cc(CO)occ1O | 1.02 ± 0.057 | 1.13 ± 0.099 | 0.932 ± 0.011 | 0.952 ± 0.069 | 1.04 ± 0.083
O=c1c(O)c(-c2ccc(O)c(O)c2)oc2cc(O)cc(O)c12 | 0.9445 ± 0.00071 | 0.9265 ± 0.0021 | 1 ± 0.036 | 0.936 ± 0.062 | 0.983 ± 0.067
NCCNCCNCCN | 1.03 | 0.986 ± 0.049 | 1.01 ± 0.064 | 0.999 ± 0.058 | 1.03 ± 0.052
C[C@@]12C[C@@]3(O)O[C@@H](O1)[C@]1(COC(=O)c4ccccc4)[C@H]3C[C@@]12O[C@@H]1O[C@H](CO)[C@@H](O)[C@H](O)[C@H]1O | 1.06 ± 0.014 | 0.887 ± 0.12 | 1.015 ± 0.0071 | 0.941 ± 0.052 | 1.01 ± 0.21
OC[C@H]1O[C@@](CO)(O[C@H]2O[C@H](CO)[C@@H](O)[C@H](O)[C@H]2O)[C@@H](O[C@H]2O[C@H](CO)[C@@H](O)[C@H](O)[C@H]2O)[C@@H]1O | 1.01 ± 0.047 | 1.05 ± 0.014 | 1 ± 0.025 | 0.9905 ± 0.0078 | 0.989 ± 0.073
CC(CCc1ccccc1)NCC(O)c1ccc(O)c(C(N)=O)c1 (stereo not given) | 1.01 ± 0.12 | 1.08 ± 0.014 | 0.943 ± 0.044 | 0.935 ± 0.012 | 0.939 ± 0.046
COc1c(O)cc2c(c1O)[C@@H]1O[C@H](CO)[C@@H](O)[C@H](O)[C@H]1OC2=O | 0.966 ± 0.049 | 0.912 ± 0.039 | 1.02 ± 0.04 | 0.981 ± 0.14 | 1.09 ± 0.092
CC(C)(Oc1ccc(Cl)cc1)C(=O)O | 1.04 ± 0.021 | 1.17 ± 0.057 | 1.035 ± 0.0071 | 1.07 ± 0.13 | 1.1 ± 0.057
COc1cc(C)c2c(=O)cc(-c3ccccc3)oc2c1 | 0.991 ± 0.027 | 0.884 ± 0.083 | 1 ± 0.041 | 1.18 ± 0.092 | 1.14 ± 0.014
NC(=O)c1ncn([C@@H]2O[C@H](CO)[C@@H](O)[C@H]2O)n1 | 1.12 ± 0.035 | 1.04 ± 0.064 | 1.01 ± 0.021 | 1.22 ± 0.23 | 0.986 ± 0.09
CCCCCCCCCCCCCCCC[N+](C)(C)C | 0.9465 ± 0.0021 | 0.907 ± 0.093 | 0.969 ± 0.12 | 0.754 ± 0.12 | 0.701 ± 0.093
CCN(CC)CCNC(=O)c1cc(Cl)c(N)cc1OC | 1 ± 0.037 | 1.04 ± 0.066 | 0.993 ± 0.025 | 1.14 ± 0.05 | 1 ± 0.069
CCCC(=O)NCCc1ccccc1 [N-(2-Phenyl)ethylbutyramide] | 1.07 ± 0.11 | 1.08 ± 0.15 | 1.06 ± 0.071 | 1.07 ± 0.14 | 0.9865 ± 0.00071
Oc1cc2c(cc1O)C1c3ccc(O)c(O)c3OCC1(O)C2 (stereo not given) | 1.03 ± 0.028 | 1.04 ± 0.028 | 1 ± 0.023 | 0.944 ± 0.035 | 1.04 ± 0.035
CC1Cc2ccccc2N1NC(=O)c1ccc(Cl)c(S(N)(=O)=O)c1 (stereo not given) | 1.01 ± 0.069 | 1.1 ± 0.028 | 1 ± 0.013 | 0.967 ± 0.13 | 1.055 ± 0.0071
